Bioassay records (PubChem BioAssay)
Compounds with a hit are over-represented: about 1% of the library has one in this group of screens.
Glioma ERSR ind: ER stress response induction in glioma. U87-MG GRP78 promoter luciferase reporter, 16 h. Potency, µM, usual class: activators. AID 602332. 420,000 tested, 0.02% active; active = well fitted activation curve with a large enough effect; inconclusive = small, poorly fitted or top-dose-only effect; inactive = no such curve, though single readings can be large or run the other way; note: series mostly up to about 76 µM; nearly all actives have a fitted effect of over 35% in size
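Stably transfected U87-MG glioma cells carrying a GRP78-based luciferase sensor; 16 h compound incubation. Luminescence end-point read 10 min after Bright-Glo addition at room temperature.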
TRPML1 ag: activates the human TRPML1 channel; Q9GZU1; TRPML1-expressing cells, Ca2+ dye fluorescence, FDSS; activation, % (concentration not given with the values); 410,000 tested, 0.12% active; AID 624414; in the data active = activation above about 50%; inconclusive = mostly about 30% to 49%
Target sequence (Q9GZU1 whole entry, looked up): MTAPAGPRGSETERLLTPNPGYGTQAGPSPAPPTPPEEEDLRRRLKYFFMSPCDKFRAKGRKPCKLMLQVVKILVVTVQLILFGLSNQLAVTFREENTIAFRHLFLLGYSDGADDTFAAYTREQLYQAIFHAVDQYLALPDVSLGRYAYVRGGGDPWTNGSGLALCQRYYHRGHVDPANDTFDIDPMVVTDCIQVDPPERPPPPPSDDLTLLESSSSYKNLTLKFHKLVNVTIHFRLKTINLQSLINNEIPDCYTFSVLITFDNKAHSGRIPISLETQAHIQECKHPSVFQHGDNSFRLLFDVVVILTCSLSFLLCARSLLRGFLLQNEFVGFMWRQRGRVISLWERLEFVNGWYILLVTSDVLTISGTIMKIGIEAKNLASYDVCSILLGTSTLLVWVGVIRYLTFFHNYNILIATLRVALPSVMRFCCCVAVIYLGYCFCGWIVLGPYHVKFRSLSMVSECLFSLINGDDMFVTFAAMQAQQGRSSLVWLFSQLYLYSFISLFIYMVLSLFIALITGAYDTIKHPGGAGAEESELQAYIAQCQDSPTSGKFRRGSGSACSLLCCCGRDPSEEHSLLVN
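In this qHTS format, compounds were pin-transferred onto Ca8-dye-loaded TRPML1-DL cells induced with Tet overnight, and intracellular Ca2+ fluorescence was recorded kinetically for 110 s after a 10 s baseline. A subsequent 4uM final 54-4 (EC80) addition followed by a second 110 s read served as the antagonist phase.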
TRPML1 blocker: blocks the human TRPML1 channel. activity change, negative = inhibition, % (test concentration not listed). 390,000 tested, 0.02% active. AID 624415. TRPML1-inducible cells, Ca2+ dye fluorescence, FDSS; stronger effect = lower value; inhibition of EC80 agonist-evoked calcium signal. Q9GZU1; in the data active = activity change below about -50%; inconclusive = between about -30% and that limit;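 note: stimulus is agonist 54-4 at its EC80 concentration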
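Tet-induced TRPML1-DL cells loaded with Ca8 no-wash calcium dye were read kinetically on FDSS. Compound addition was followed by EC80 agonist 54-4 (4 uM final); inhibition was read over 110 s.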
TSG101-PTAP inh: blocks PTAP/TSG101 interaction to inhibit HIV-1 budding | Fluorescence polarization, FITC-PTAP peptide / Tsg101 binding | Potency, µM (doses to about 115 µM), usual class: inhibitors | 340,000 tested, under 10 active | AID 493005; active = well fitted inhibition curve with a large enough effect in the main read-out, with a control signal flat, not every such curve was filed as active; inconclusive = small, poorly fitted or top-dose-only effect, or effect the other way, or a change in a side signal; inactive = no such curve, though single readings can be large or run the other way
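Steps: Tsg101 binding domain dispensed (10 uM final), compounds pinned in DMSO, FITC-labeled PTAP-motif peptide added (50 nM final); after 20 min binding at room temperature, polarization measured.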
KCNH2 WT inh: inhibitors of human wildtype KCNH2 potassium channel; Q12809; activity change, % at 1.84 µM; U2OS, BacMam KCNH2, thallium flux FluxOr; stronger effect = lower value; 340,000 tested, 0.37% active;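 active = maximum activity change below -70%; inconclusive = maximum activity change between -70% and -50%; inactive = maximum activity change above -50%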
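U2OS cells transduced with wild-type KCNH2 virus are loaded with FluxOr dye for 45 min, and thallium flux is measured in kinetic reads before and after stimulation buffer. Rate constants are normalized to DMSO controls.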
KCNH2 3.1 inh: blocks the human KCNH2 3.1 channel isoform. U2OS KCNH2 3.1, thallium flux FluxOr; stronger effect = lower value. AID 720553. activity change, % (tested at about 1.8 µM). 340,000 tested, 0.95% active;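 active = maximum activity change below -70%; inconclusive = maximum activity change from -70% to -50%; inactive = maximum activity change above -50%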;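 note: thallium influx rate constant from kinetic fluorescence after stimulation buffer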
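We transduce U2OS cells with the mutant 3.1 virus, culture them overnight, load FluxOr with Red40 quencher for 45 min, then add stimulation buffer and read kinetically for 2 min to derive a normalized rate constant.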
Each line names hits and unclear results; the compound was inactive in the other large screens.

CCc1nc2cc(C(=O)N3CCCN(C=O)CC3)cc(NC(=O)c3ccccc3OC)c2n1C	none (no result: TRPML1 ag, TRPML1 blocker, TSG101-PTAP inh, KCNH2 WT inh, KCNH2 3.1 inh)
COc1ccccc1OCCN(C#N)c1nc(N(C)C)nc(N(C)C)n1	KCNH2 3.1 inh -84.4
COc1ccc(-c2cccc3c2OC(CNC(=O)c2ccccc2-n2cccn2)C3)nn1 (stereo not drawn)	none (no result: TRPML1 ag, TRPML1 blocker, TSG101-PTAP inh, KCNH2 WT inh, KCNH2 3.1 inh)
COC(=O)C1=C(C)N(Cc2ccccc2)C(=NCCc2cccnc2)N[C@H]1c1ccc(Br)cc1	KCNH2 3.1 inh -89.2
OC(COc1ccc(Br)cc1)CN1CCC(Cc2ccccc2)CC1 (stereo not drawn)	KCNH2 WT inh -116.9, KCNH2 3.1 inh -104.4
Cc1ccc2[nH]c(CN3CCN(C)C(CCO)C3)c(C)c2c1 (stereo not drawn)	none
Cc1nnc(N2CCC(C(=O)NC3CCCCC3)CC2)c2nn(-c3ccccc3)c(C)c12	TRPML1 blocker -58 (no result: TSG101-PTAP inh, KCNH2 WT inh, KCNH2 3.1 inh)
CC(C)(CNC(=O)c1cnn(-c2ncc3c(n2)-c2ccccc2CC3)c1C1CC1)N1CCOCC1	none (no result: TRPML1 ag, TRPML1 blocker, TSG101-PTAP inh, KCNH2 WT inh, KCNH2 3.1 inh)
Cc1cccc(C)c1NC(=S)N(Cc1cccs1)C1CCCC1	KCNH2 3.1 inh inconclusive
Cn1c(N2CCN(C(=O)Nc3ccc(C(F)(F)F)cc3)CC2)nc2ccccc21	KCNH2 WT inh -82.3, KCNH2 3.1 inh -74.4
Cc1ccc(CN2CC(C(=O)N3CCN(S(=O)(=O)c4cc(C)ccc4C)CC3)CC2=O)cc1 (stereo not drawn)	none
CCOC(=O)N1CCN(Cc2ccc3c(c2)CN(C(=O)c2cc(-c4ccccc4)no2)CCO3)CC1	none (no result: TRPML1 ag, TRPML1 blocker, TSG101-PTAP inh, KCNH2 WT inh, KCNH2 3.1 inh)
Cc1ccc(OC(C)C(=O)Nc2ccc(Cl)cn2)c([N+](=O)[O-])n1 (stereo not drawn)	none
O=C(Nc1ccc(NC(=O)c2cc3ccccc3o2)cc1)c1ccco1	KCNH2 3.1 inh -75.0
Cc1ccnc(NC(=O)c2cc([N+](=O)[O-])cc([N+](=O)[O-])c2)c1	KCNH2 3.1 inh -88.8
Cc1ccccc1OCC(O)Cn1c(=N)n(Cc2ccccc2)c2ccccc21 (stereo not drawn)	KCNH2 3.1 inh inconclusive
OC[C@H]1O[C@H](OC/C=C/c2ccccc2)[C@H](O)[C@@H](O)[C@@H]1O	none (no result: TRPML1 ag, TRPML1 blocker, TSG101-PTAP inh, KCNH2 WT inh, KCNH2 3.1 inh)
COc1ccc(N(C(=O)c2ccco2)S(=O)(=O)c2ccc(F)cc2)cc1	none
COc1ccc(CNCC(O)(c2ccccc2)c2ccc(Cl)cc2)cc1 (stereo not drawn)	KCNH2 3.1 inh -72.0
COCCN1CCN(C(=O)c2cnn(-c3nccc(-c4ccco4)n3)c2C(C)C)CC1	none (no result: TRPML1 ag, TRPML1 blocker, TSG101-PTAP inh, KCNH2 WT inh, KCNH2 3.1 inh)
CC(C)OCC(O)CN1CCC(Cc2ccccc2)CC1 (stereo not drawn)	none
CC(C)CSc1nnc(CNC(=O)c2ccccn2)n1C	none (no result: TRPML1 ag, TRPML1 blocker, TSG101-PTAP inh, KCNH2 WT inh, KCNH2 3.1 inh)
COc1cccc(CN2CCCN(S(=O)(=O)c3ccc(Br)cc3)CC2)c1	KCNH2 WT inh -88.5
COc1ccccc1OCC(O)Cn1c(=N)n(Cc2ccccc2)c2ccccc21 (stereo not drawn)	KCNH2 3.1 inh -89.1
O=C1c2cccc3c(O)ccc(c23)C(=O)N1Cc1ccccc1	TRPML1 ag 97.0, TSG101-PTAP inh inconclusive
Clc1ccc(CN2C3=NCCCN3c3ccccc32)cc1Cl	KCNH2 WT inh -85, KCNH2 3.1 inh -104
O=C(CN1C2=NCCCN2c2ccccc21)c1ccc([N+](=O)[O-])cc1	KCNH2 3.1 inh -74.4
Cc1nnc(N2CCC(C(=O)NCCc3ccccc3Cl)CC2)c2nn(-c3ccccc3)c(C)c12	none (no result: TSG101-PTAP inh, KCNH2 WT inh, KCNH2 3.1 inh)
O=C(c1cc(F)ccc1F)N1CCC(N2CCC(C(=O)N3CCCC3)CC2)CC1	none
CCCOc1ccc(C(=O)N2CCN(c3ccc(NC(=O)CC)cc3Cl)CC2)cc1	KCNH2 3.1 inh -86.2
Nc1cc(OC(=O)c2cccs2)nn1S(=O)(=O)c1ccc(F)cc1	KCNH2 3.1 inh -212
O=C(c1cnn2c(C(F)F)cc(C3CC3)nc12)N1CCCC1	KCNH2 3.1 inh -99
Cc1ccc(CNc2ncnc3sc(C(=O)N4CCC(N5CCCC(O)C5)CC4)c(C)c23)o1 (stereo not drawn)	none (no result: TRPML1 ag, TRPML1 blocker, TSG101-PTAP inh, KCNH2 WT inh, KCNH2 3.1 inh)
O=C(Cn1ncc2c([nH]c3ccccc32)c1=O)NCC1CCN(Cc2ccc(F)cc2)CC1	KCNH2 3.1 inh -97.6
